# Results: PubChem BioAssay (EPA / NIEHS)
# Results filed as inconclusive are left out. Calls of active or inactive are those of the source. Rule for the calls: active = hit-call score of the fitted dose curve at least 0.9, where 1 is the maximum; inconclusive = response in the unintended direction; inactive = score below 0.9.
# Biological target: Estrogen receptor (Homo sapiens) + Estrogen receptor beta (Homo sapiens) (UniProt P03372+Q92731)
# Assay: OT_ER_ERaERb_0480: Odyssey Thera (OT) 8-hour HEK293T Protein-Complementation Assay for Estrogen Receptor-alpha/-beta Heterodimer (AID 2283352)
# Procedure: OT_ER_ERaERb_0480 is a cell-based assay that uses HEK293T, a human kidney cell line, with measurements taken at 8 hours after chemical dosing in a 384-well plate.OT_ER_ERaERb_0480 is one of one assay component(s) measured or calculated from the OT_ER_ERaERb_0480 assay. It is designed to make measurements of protein fragment complementation, a form of binding reporter, as detected with fluorescence intensity signals by Protein-fragment Complementation technology.Data from the assay component OT_ER_ERaERb_0480 was analyzed into 1 assay endpoint. This assay endpoint, OT_ER_ERaERb_0480, was analyzed in the positive analysis fitting direction relative to DMSO as the negative control and baseline of activity. Using a type of binding reporter, measures of receptor for gain-of-signal activity can be used to understand the binding at the pathway-level as they relate to the gene ESR1 and ESR2. Furthermore, this assay endpoint can be referred to as a primary readout, because the performed assay has only produced 1 assay endpoint. To generalize the intended target to other relatable targets, this assay endpoint is annotated to the nuclear receptor intended target family, where the subfamily is steroidal.
# Protein-fragment complementation assay, or PCA, is a method for the identification and quantification of protein-protein interactions. In the PCA, the proteins of interest ("bait" and "prey") are each covalently linked to fragments of a third protein (e.g. DHFR, which acts as a "reporter"). Interaction between the bait and the prey proteins brings the fragments of the reporter protein in close proximity to allow them to form a functional reporter protein whose activity can be measured. […] Fluorescent signal in the basal state of the assay is very low and is primarily punctuate and cytoplasmic. Modulation of this assay is quantified as an increase in mean fluorescence intensity in the nucleus (for agonists) or in the nucleus and cytoplasm (antagonists) relative to vehicle controls, and can be quantified on a high content imaging device or a laser scanning cytometer. The latter instrument is favored for this assay because of the rapid mode of data acquisition, the ability to acquire data from the entire cell population in a well (as opposed to a fraction of the well on the high content devices) and the larger dynamic range typically achieved with this instrument. To assess sensitivity of the ER alpha/ER beta LBD assay to ligand, cells were treated with the ER agonist 17- beta-estradiol (E2) in 10-point concentration- response format for 8 hours and monitored response on a laser scanning plate cytometer (Acumen eX3; TTP Lab Tech).
# Estrogen receptor (Homo sapiens) + Estrogen receptor beta (Homo sapiens), sequence (P03372 whole entry, looked up): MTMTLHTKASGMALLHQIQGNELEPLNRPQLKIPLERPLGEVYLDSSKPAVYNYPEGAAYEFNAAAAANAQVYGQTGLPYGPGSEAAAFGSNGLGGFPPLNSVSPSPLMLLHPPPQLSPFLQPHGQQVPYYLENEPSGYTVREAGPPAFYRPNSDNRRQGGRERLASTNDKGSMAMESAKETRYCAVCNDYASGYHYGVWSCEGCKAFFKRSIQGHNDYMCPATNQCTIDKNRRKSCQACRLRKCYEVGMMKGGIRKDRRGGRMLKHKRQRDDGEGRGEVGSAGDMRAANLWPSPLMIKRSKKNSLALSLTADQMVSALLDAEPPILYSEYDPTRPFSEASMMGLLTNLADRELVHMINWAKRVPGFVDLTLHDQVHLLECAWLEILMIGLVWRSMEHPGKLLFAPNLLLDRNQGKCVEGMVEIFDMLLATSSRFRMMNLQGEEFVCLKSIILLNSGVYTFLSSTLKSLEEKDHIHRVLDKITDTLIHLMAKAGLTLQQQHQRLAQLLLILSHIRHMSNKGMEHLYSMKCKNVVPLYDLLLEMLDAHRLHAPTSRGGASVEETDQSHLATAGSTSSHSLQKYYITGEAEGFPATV
# Estrogen receptor (Homo sapiens) + Estrogen receptor beta (Homo sapiens), sequence (Q92731 whole entry, looked up): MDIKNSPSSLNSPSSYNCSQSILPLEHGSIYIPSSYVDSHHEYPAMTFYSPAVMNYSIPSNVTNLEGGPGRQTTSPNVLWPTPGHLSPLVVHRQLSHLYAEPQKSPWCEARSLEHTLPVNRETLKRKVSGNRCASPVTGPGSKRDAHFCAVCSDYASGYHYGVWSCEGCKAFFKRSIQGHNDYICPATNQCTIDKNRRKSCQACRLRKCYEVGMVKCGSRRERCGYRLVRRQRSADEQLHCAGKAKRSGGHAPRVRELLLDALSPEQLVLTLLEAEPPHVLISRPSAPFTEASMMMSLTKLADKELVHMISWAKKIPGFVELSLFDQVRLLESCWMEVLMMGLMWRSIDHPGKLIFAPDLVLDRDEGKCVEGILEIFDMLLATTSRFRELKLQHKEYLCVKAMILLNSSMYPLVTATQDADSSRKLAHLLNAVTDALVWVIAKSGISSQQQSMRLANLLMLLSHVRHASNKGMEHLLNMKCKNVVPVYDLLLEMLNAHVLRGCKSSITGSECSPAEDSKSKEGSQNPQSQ
SMILES,outcome,AC50
CCC(C)(C)C(=O)OC1=C(c2ccc(Cl)cc2Cl)C(=O)OC12CCCCC2,inactive,–
COP(=O)(OC)OC=C(Cl)Cl,inactive,–
CC1(C)C(C=C(Cl)Cl)C1C(=O)OC(C#N)c1ccc(F)c(Oc2ccccc2)c1 (stereo unspecified),inactive,–
C[C@H]1[C@H](c2ccc(Cl)cc2)SC(=O)N1C(=O)NC1CCCCC1,inactive,–
COP(=S)(OC)Oc1ccc(SC)c(C)c1,inactive,–
CNC(=O)Oc1ccccc1OC(C)C,inactive,–
N#CN,inactive,–
Clc1ccccc1-c1nnc(-c2ccccc2Cl)nn1,inactive,–
O=[N+]([O-])c1c(Cl)c(Cl)c(Cl)c(Cl)c1Cl,inactive,–
O=[N+]([O-])/N=C1\NCCN1Cc1ccc(Cl)nc1,inactive,–
COc1nn(CSP(=S)(OC)OC)c(=O)s1,inactive,–
CNC(=O)/C=C(\C)OP(=O)(OC)OC,inactive,–
CCOC1Oc2ccc(OS(C)(=O)=O)cc2C1(C)C (stereo unspecified),inactive,–
O=C1c2ccccc2C(=O)N1SC(Cl)(Cl)Cl,inactive,–
CNC(=O)Oc1cccc(N=CN(C)C)c1,inactive,–
CCC(C)(NC(=O)c1cc(Cl)c(C)c(Cl)c1)C(=O)CCl (stereo unspecified),inactive,–
CC1(c2ccc(Oc3ccccc3)cc2)OC(=O)N(Nc2ccccc2)C1=O (stereo unspecified),inactive,–
CCC(C)Nc1c([N+](=O)[O-])cc(C(C)(C)C)cc1[N+](=O)[O-] (stereo unspecified),–,34.7 µM (active)
CC(C)OC(=O)Nc1cccc(Cl)c1,inactive,–
COP(=S)(OC)Oc1ccc([N+](=O)[O-])cc1,inactive,–
O=C(NC(=O)c1c(F)cccc1F)Nc1ccc(OC(F)(F)C(F)OC(F)(F)F)c(Cl)c1 (stereo unspecified),inactive,–
